Source: PubChem BioAssay AID2384 (Southern Research Specialized Biocontainment Screening …, 2010)
Among all 2,300 compounds or so, about 1,100 (48%) were called active. No rule for the calls is given here. So high a share suggests a set chosen from earlier hits. The list shows a part of the results. Entries with a potency or affinity are not part of this list.

Assay: inhibitors in S. typhi counter-screen strain, dose response, counter-screen for PhoP regulon inhibitor project, fluorescence, 4 h (AID 2384)
Details: S. typhi GFP reporter counter-screen; series mostly up to 150 µM

| SMILES | inhibition |
| --- | --- |
| O=C(Nc1ccncc1)c1cc(-c2ccccn2)nc2ccccc12 | inactive |
| CC(C)[C@H](NC(=O)c1ccccc1Cl)C(=O)Nc1nc(-c2ccccn2)cs1 | inactive |
| Cn1cc(S(=O)(=O)Nc2ccc(OC(F)(F)F)cc2)c(=O)n(C)c1=O | inactive |
| CC(C)NC(=O)CN1CCN(Cc2nc(C(c3ccccc3)c3ccccc3)no2)CC1 | inactive |
| COc1c(C(=O)N2CCCC2)ccc2ccccc12 | inactive |
| COc1ccc2c(C(=O)CCl)c[nH]c2c1 | inactive |
| CCN1CCN(C(=O)Cc2coc3cc(C)cc(C)c23)CC1 | inactive |
| CCN1CCN(C(=O)/C=C/c2cccc(Cl)c2)CC1 | inactive |
| O=C(O)c1cc2cc(F)ccc2[nH]1 | inactive |
| Cc1c(Cl)cccc1NC(=O)C1CCN(S(C)(=O)=O)CC1 | inactive |
| COc1cccc(OC)c1C(=O)Nc1ccc(N2CCN(S(C)(=O)=O)CC2)cc1 | inactive |
| COCc1ccc(C(=O)Nc2ccc(C(=O)O)cc2)o1 | inactive |
| CCOC(=O)Cc1[nH]nc2c1C(c1ccoc1)C(C#N)=C(N)O2 (centres undefined) | inactive |
| O=C1c2ccccc2C(=O)C1(CO)c1ccc(OC(F)F)cc1 | inactive |
| O=c1c2ccccc2nc(-c2cccc(Cl)c2)n1O | inactive |
| COc1ccc(C(=O)O/N=C2\C(=O)N(C)c3ccccc32)cc1 | inactive |
| Cc1nc(SCC(=O)N2c3ccccc3Sc3ccccc32)n[nH]1 | inactive |
| CC(=O)NCCn1c(SCc2ccccc2C)nc2ccccc2c1=O | inactive |
| Cc1ccn2cc(C(=O)Nc3nnc(C)s3)nc2c1 | inactive |
| Cc1cccc(N/N=C/c2ccc(O)c(O)c2O)c1 | inactive |
| O=C(NCCO)C(=O)c1c(-c2ccc(Cl)cc2)cc2ccccn12 | inactive |
| CC(C)c1ccc(C2C(C#N)=C(N)Oc3c2oc(CO)cc3=O)cc1 (centres undefined) | inactive |
| COc1ccc(NS(=O)(=O)c2cccc(NC(=O)c3ccccn3)c2)cc1 | inactive |
| CCN(CC)CCNC(=O)c1cccc(NC(=O)C(=O)c2cc(Br)ccc2NC(C)=O)c1 | inactive |
| O=C(NC(=C(Cl)Cl)S(=O)(=O)c1ccc(Cl)cc1)c1ccccc1 | inactive |

| SMILES | inhibition |
| --- | --- |
| CCCN1C(=O)c2ccc(C(=O)Nc3nccs3)cc2C1=O | inactive |
| Nc1ccc(S(=O)(=O)Nc2nccs2)cc1 | inactive |
| O=C(NCc1cccnc1)c1ccc(Cl)cc1[N+](=O)[O-] | inactive |
| O=C(Nc1ccccc1)Nc1cccc(Cl)c1 | inactive |
| O=C(CCl)Nc1nccs1 | inactive |
| CN1C(=O)/C(=C/c2cccc(Cl)c2)Sc2ccc(C(=O)N3CCCC3)cc21 | inactive |
| O=C(NCc1ccco1)c1ccc2c(c1)N(Cc1ccccc1)CCS2 | inactive |
| O=C(COC(=O)/C=C/c1cccc(C(F)(F)F)c1)NCc1ccccc1 | inactive |
| CCC(=O)Nc1nc(C)c(C(=O)N2CCCCC2)s1 | inactive |
| O=C1c2ccccc2C(=O)N1CCC(c1ccccc1)c1ccco1 (centres undefined) | inactive |
| CCc1ccccc1NC(=O)c1onc(C)c1Cl | inactive |
| CC1(C)CC(=O)C2=C(C1)N(c1ccc(F)cc1)C(=O)CC2c1ccsc1 (centres undefined) | inactive |
| CCc1cc(CNC(=O)C2CCC(=O)N(Cc3cccc(F)c3)C2)on1 (centres undefined) | inactive |
| Fc1ccccc1CSc1ccc(-c2ccco2)nn1 | inactive |
| COc1cccc(NC(=O)CSc2nncn2-c2ccccn2)c1 | inactive |
| CCN1CCN(c2nc3ccccc3nc2C(C#N)S(=O)(=O)c2ccc(C)cc2)CC1 (centres undefined) | inactive |
| Cc1cccc(S(=O)(=O)c2c(N)n(/N=C/c3ccccc3)c3nc4ccccc4nc23)c1 | inactive |
| N#CCCn1c2ccccc2c2nc3ccccc3nc21 | inactive |
| CCCCn1c(NCc2ccccc2NS(=O)(=O)c2ccc(C)cc2)nc2ccccc21 | inactive |
| CCCN(CCC)c1nc(C)cc(C(C#N)c2nc3ccccc3o2)n1 (centres undefined) | inactive |
| CS(=O)(=O)c1cnc2c(-c3ccsc3)cnn2c1N | inactive |
| CS(=O)(=O)c1cnc2c(-c3ccc(F)cc3)cnn2c1N | inactive |
| Cc1ccc(OCC(O)Cn2c(N)nc3c2c(=O)n(C)c(=O)n3C)cc1 (centres undefined) | inactive |
| C=C(C)Cn1c(-c2ccc(OC)cc2)nc2ccccc21 | inactive |
| CC(C)Cc1nc(N2CCOCC2)c(C#N)c2c1COC(C)(C)C2 | inactive |

| SMILES | inhibition |
| --- | --- |
| C1CCC(n2nnnc2CN2CCN(C3CCCC3)CC2)CC1 | inactive |
| CCCCC(=O)Nc1ccc(F)c(Cl)c1 | inactive |
| CCN(CC)C(=O)C(=O)c1cn(CC(=O)N2CCc3ccccc3C2)c2ccccc12 | inactive |
| Cc1ccccc1-c1ncc(CN2CCN(C3CCCC3)C(CCO)C2)cn1 (centres undefined) | inactive |
| COc1cccc(/C=C/C(=O)c2cccc([N+](=O)[O-])c2)c1OC | inactive |
| COC(=O)c1ccc(OC(=O)c2cccnc2)cc1 | inactive |
| COC(=O)c1cn(C(=O)c2ccco2)c2ccccc12 | inactive |
| COc1ccc(N(C(=O)c2cccnc2)S(=O)(=O)c2cccc([N+](=O)[O-])c2)cc1 | inactive |
| O=C(On1c(-c2ccccc2)nc2ccccc2c1=O)c1ccco1 | inactive |
| COc1ccc(C[C@H]2CN3C(=NC[C@H]3Cc3ccccc3)N2CCNC(=O)c2ccc(C)c(Br)c2)cc1 | inactive |
| CCNC(=O)c1ccc(C2SCC(=O)N2CCc2ccccc2)cc1 (centres undefined) | inactive |
| COc1ccc2c(C(=O)CN(C)C3CCCCC3)c[nH]c2c1 | inactive |
| CCN1CCN(CC(=O)Nc2ccc(C)c(Br)c2)CC1 | inactive |
| CS(=O)(=O)N(CCc1ccccc1)CC(=O)Nc1ccc2c(c1)OCO2 | inactive |
| Cc1ccnc(NC(=O)CCC(=O)N(CC(=O)NC2CCCCC2)C2CCCC2)c1 | inactive |
| O=C(CSCc1ccccc1)Nc1cccc(C(=O)Nc2ccc(C(=O)O)cc2)c1 | inactive |
| Cc1ccc(NC(=O)CCNC(=O)c2ccccc2)cc1F | inactive |
| CN1C2=CC=CC=CC2=[N+](C)C12C=CC(=[N+]([O-])[O-])C=C2[N+](=O)[O-] (centres undefined) | inactive |
| Cc1cccc(/C(N)=N/OC(=O)N2CCOCC2)c1 | inactive |
| Cc1ccn2cc(-c3ccc4c(c3)NC(=O)CO4)nc2c1 | inactive |
| CC(C)n1cnnc1SCC(=O)Nc1ccc(Br)cc1F | inactive |
| N#Cc1ccc(-c2ccc(OCC(=O)NCCCN3CCCC3=O)cc2)cc1 | inactive |
| C1=C(CCNc2ncnc3c2[nH]c2ccccc23)CCCC1 | inactive |
| COc1ccc(-n2ncc3c(NCc4ccccn4)ncnc32)cc1 | inactive |
